M1 PAM: human M1 muscarinic receptor positive allosteric modulators, primary screen, CHO-K1 cells, Fluo-8 calcium fluorescence, 1536-well | CHO-K1 hM1, ACh EC20; 0% = ACh EC20, 100% = maximal ACh | activation, % at 3 µM | 360,000 tested, 0.088% active | AID 588819, 2011; in the data active = activation above about 19%, passing the limit was not always enough
Target sequence (P11229 whole entry, looked up): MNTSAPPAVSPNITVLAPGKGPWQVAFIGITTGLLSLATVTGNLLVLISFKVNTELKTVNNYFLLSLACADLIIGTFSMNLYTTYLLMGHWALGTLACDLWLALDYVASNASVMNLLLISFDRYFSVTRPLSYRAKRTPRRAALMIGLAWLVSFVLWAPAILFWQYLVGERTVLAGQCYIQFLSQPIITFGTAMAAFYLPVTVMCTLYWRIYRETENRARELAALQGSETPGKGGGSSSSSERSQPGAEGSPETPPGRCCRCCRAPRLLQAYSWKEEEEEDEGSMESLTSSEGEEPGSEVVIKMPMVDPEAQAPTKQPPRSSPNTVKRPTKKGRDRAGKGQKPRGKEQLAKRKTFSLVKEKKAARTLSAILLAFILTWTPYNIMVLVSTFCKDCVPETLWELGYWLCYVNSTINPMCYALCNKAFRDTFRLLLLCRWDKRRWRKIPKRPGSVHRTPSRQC
CHO-K1 Ca PAM: nonselective calcium activators in parental CHO-K1 cells, primary screen, counter-screen for M1 PAM project, cell-based, Fluo-8 calcium fluorescence, full deck, 1536-well | 360,000 tested, 0.02% active | AID 602247, 2012 | activation, % at 3 µM | ATP EC20; 0% at ATP EC20, 100% at ATP max;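 active = activation above the run cutoff, the mean activation of all test compounds plus 3 SD, cut at about 40% in these data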;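 note: peak over basal fluorescence ratio in a 140 s read after ATP addition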
M1 antag: human M1 muscarinic receptor antagonists, primary screen, CHO-K1 cells, Fluo-8 calcium fluorescence, 1536-well; Muscarinic acetylcholine receptor M1 (Homo sapiens), P11229; CHO-K1 hM1, ACh EC80 antagonist; inhibition, % at 3 µM; AID 588852, 2011; 360,000 tested, 1.3% active;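 active = percent inhibition above its own plate's cutoff, namely the mean of that plate's compound wells plus 3 SD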;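 note: peak over basal fluorescence ratio during 140 s after agonist addition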
CHO-K1 Ca antag: counter-screen for M1 antagonists: effect in parental CHO-K1 cells. 360,000 tested, 0.6% active. inhibition, % at 3 µM. ATP-induced calcium, Fluo-8 fluorescence;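 active = inhibition above a per-plate cutoff, the plate's mean sample inhibition plus 3 SD, cut at about 24% in these data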
CHRM1 agonist: human M1 muscarinic receptor agonists, primary screen, Fluo-8 calcium fluorescence, CHO-K1 cells, HTS; Muscarinic acetylcholine receptor M1 (Homo sapiens), P11229; CHO-K1 hM1, agonist mode; 0% DMSO, 100% acetylcholine EC100; activation, % at 3 µM; 360,000 tested, 0.33% active; AID 588814, 2011;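 active = activation above the run's mean compound activation plus 3 SD, cut at about 16% in these data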;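 note: peak over basal fluorescence ratio within a 140 s kinetic read after compound addition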
M1 ag parental: counter-screen for M1 agonists: effect in parental CHO-K1 cells; Fluo-8 calcium fluorescence; scaled to maximal ATP response, vehicle zero; activation, % at 3 µM; 360,000 tested, 0.48% active; AID 602248, 2012; in the data active = activation above about 15%;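 note: untransfected CHO-K1 host cells lacking M1 receptor as counterscreen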
Of the large screens only hits and unclear results are named; the others gave an inactive call. This is a sample that favours compounds with a hit; in the whole collection about 2.3% have one here.

CN1C(=O)CCS(=O)(=O)C1c1ccc(Cl)c(Cl)c1 (centres undefined)	none
O=NN1CCN(c2ccncc2S(=O)(=O)N2CCCCC2)CC1	none
CC(=O)Nc1ccc(Nc2ccc3nonc3c2[N+](=O)[O-])cc1	none
CC1(C(=O)NCc2cccnc2)Cc2c(-c3cccc(C(F)(F)F)c3)ccnc2O1 (centres undefined)	none
CC(=O)c1sc(N/N=C\c2cccc(Br)c2)nc1C	M1 ag parental 17
CC(=O)c1c(C)oc2ccc(NS(=O)(=O)c3ccc(O)c(C(=O)O)c3)cc12	none
O=C(c1ccco1)N1CCCC(c2nc3c(nnn3Cc3c(Cl)cccc3Cl)c(=O)[nH]2)C1 (centres undefined)	none
COc1ccc(/C=C2/C(=O)C(C)(C(C)C)CCC2C)cc1 (centres undefined)	none
COc1cc(/C=C(\C#N)c2nc3ccc(C)cc3[nH]2)c([N+](=O)[O-])cc1OC	none
COC(=O)C(Cc1ccc(OC(=O)c2ccc(Cl)cc2)cc1)N1Cc2ccccc2C1=O (centres undefined)	M1 antag 21, CHO-K1 Ca antag 34
Cc1ccc(S(=O)(=O)NCc2ccc(C(=O)N3CCN(c4ccc([N+](=O)[O-])cc4)CC3)cc2)cc1	none
CCOC(=O)C1CCN(S(=O)(=O)c2ccc(C)c(C)c2)CC1	M1 ag parental 16.7
O=C(Cc1cccs1)Nn1c(Cc2cccs2)nc2ccccc2c1=O	CHO-K1 Ca antag 30
CC(C)c1nnc(NC(=O)CCC(=O)N2CCN(C3CCCCC3)CC2)s1	CHRM1 agonist 22
Nn1c(COc2cccc(Cl)c2)nc2ccccc2c1=O	M1 ag parental 25
Cc1ccc(CNC(=O)COc2cccc3c2OC(C)(C)C3)cc1	none
Cc1cc(C)cc(NC(=S)N2CC(C)OC(C)C2)c1 (centres undefined)	none
CCN(CC)C1CCN(C(=O)c2cc(COc3ccc(F)cc3Cl)on2)C1 (centres undefined)	M1 antag 70
O=C(COC(=O)c1ccccc1O)Nc1cccc2ccccc12	none
Cn1nc(C(=O)Nc2ccc(S(=O)(=O)N3CCOCC3)cc2)c2ccccc2c1=O	none
O=C(Nc1ccccc1)Nc1ccc(Br)cc1F	M1 antag 45.6
COCCCN1C(=O)C(CC(=O)NCCc2ccccn2)CC(C(=O)N2CCOCC2)=C1C (centres undefined)	none
O=C(O)CC(C(=O)OC1CCCCC1)N1CCOCC1 (centres undefined)	CHO-K1 Ca antag 31
CCN1CCN(CCNC(=O)c2ccc(/C=C3\Sc4ccccc4N(Cc4ccccc4F)C3=O)cc2)CC1	M1 antag 47
CN1CCN(S(=O)(=O)c2ccc(NC(=O)Nc3cccc(Cl)c3)cc2)CC1	none
COc1ccc(CN2CCC(Cc3ccccc3)CC2)c(C)c1C	M1 antag 33
COc1ccc2oc(=O)c(C(=O)NCc3ccc(F)cc3)cc2c1	M1 ag parental 15.6
CC1(c2ccc([N+](=O)[O-])cc2)NC(=O)N(CC(=O)c2ccc3c(c2)OCO3)C1=O (centres undefined)	CHRM1 agonist 37, M1 ag parental 30
COc1ccc(Nc2nc(Nc3ccc(OC)cc3)nc(SC3=NCCS3)n2)cc1	none
COc1cc2c(cc1OC)C(C)N(CC(=O)Nc1ccc(S(=O)(=O)N3CCCC3)cc1)CC2 (centres undefined)	M1 antag 58
O=C(Nc1ccc(O)c(C(=O)O)c1)Oc1ccccc1	none
COc1ccc(CCNc2oc(COc3ccc(Br)cc3)nc2C#N)cc1OC	M1 antag 36
O=C(NCCCN1CCOCC1)C(=O)N/N=C/c1c(Cl)cccc1Cl	none
COc1ccc(Cl)cc1Cn1c(C)c(C(=O)NCc2ccc3c(c2)OCCO3)sc1=O	none
Nc1c(C(=O)O)cnc2c(-c3ccc(Cl)cc3)cnn12	none
CCOC1=C2[C@@H](CN(S(=O)(=O)c3ccc(C)cc3)[C@H]2c2ccccc2Cl)[C@H]2C(=O)N(C(C)(C)C)C(=O)[C@H]2C1	CHO-K1 Ca antag 26.5
Nc1nn(-c2ccccc2Cl)cc1-c1nn[nH]n1	none
CCOC(=O)c1sc(NC(=O)Nc2cccc(Cl)c2)cc1C	M1 antag 43, CHO-K1 Ca antag 39, M1 ag parental 18

Bioassay records deposited in PubChem BioAssay by The Scripps Research Institute Molecular Screening Center.
